Source: PubChem BioAssay (Tox21)
Where “and” joins values, the source holds several entries; their conditions need not be identical. Identical values can stand only once. Inconclusive results are not listed. A call without a number means that no potency is given here. More than one record can exist for a structure, and the calls need not agree. Calls of active or inactive are those of the source. Unless noted, calls come from the whole dose curve; as a rule, active = well fitted curve in the direction sought with a large enough effect in the repeat runs; inconclusive = weak or mixed curves; inactive = no such curve, though single readings can be large; an effect the other way counts as inactive or inconclusive.

How the values were obtained:
[1] = qHTS assay to identify small molecule antagonists of the androgen receptor (AR) signaling pathway using the MDA cell line in the presence of 0.5 nM R1881 - cell viability counter screen (AID 1259242); note: nearly all actives have a fitted effect of over 45% in size; note: potency is the fitted concentration of half-maximal effect
Summary of the method: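 Concentration-response screen of compounds for toxicity in MDA-kb2 reporter cells: 16 hr at 37C with 0.5 nM R1881, endpoint live-cell protease fluorescence measured in the reporter wells.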

[2] = biological target: Estrogen receptor (Homo sapiens) (UniProt P03372); assay: qHTS assay to identify small molecule antagonists of the estrogen receptor alpha (ER-alpha) signaling pathway using the BG1 cell line in the presence of 0.1 nM 17-beta-estradiol (AID 1259244); note: nearly all actives have a fitted effect of over 50% in size; note: potency is the fitted concentration of half-maximal effect
Estrogen receptor (Homo sapiens), sequence (P03372 whole entry, looked up): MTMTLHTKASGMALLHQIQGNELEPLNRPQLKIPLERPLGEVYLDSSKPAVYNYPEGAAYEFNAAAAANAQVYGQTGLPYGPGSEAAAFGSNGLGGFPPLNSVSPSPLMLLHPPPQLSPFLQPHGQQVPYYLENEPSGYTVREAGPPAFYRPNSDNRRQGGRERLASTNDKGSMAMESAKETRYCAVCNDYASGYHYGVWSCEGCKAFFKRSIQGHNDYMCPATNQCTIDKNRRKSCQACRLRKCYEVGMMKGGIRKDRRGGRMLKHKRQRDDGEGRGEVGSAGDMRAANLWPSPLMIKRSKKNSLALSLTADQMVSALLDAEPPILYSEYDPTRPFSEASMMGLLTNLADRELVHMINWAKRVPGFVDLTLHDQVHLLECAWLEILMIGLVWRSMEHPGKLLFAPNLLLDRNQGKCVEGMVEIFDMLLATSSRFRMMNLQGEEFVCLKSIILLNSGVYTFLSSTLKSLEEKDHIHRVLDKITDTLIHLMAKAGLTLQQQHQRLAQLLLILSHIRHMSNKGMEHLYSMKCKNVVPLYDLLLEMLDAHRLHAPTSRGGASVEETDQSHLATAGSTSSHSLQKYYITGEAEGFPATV
Summary of the method: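 Compounds were tested against 0.1 nM (final) 17beta-estradiol in VM7Luc4E2 cells, which express full-length ER-alpha and an ERE-luciferase reporter; luminescence was recorded following 22 h exposure.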

[3] = qHTS assay to identify small molecule HDAC inhibitors (AID 1259364);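 note: wild-type HCT-116 cells with endogenous class I/II HDAC activity; top concentration of the series differs between compounds; nearly all actives have a fitted effect of over 45% in size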
Summary of the method: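 Screening used wild-type human colon HCT-116 cells incubated overnight, dosed with compounds for 2 hours, and assayed with a homogeneous luminogenic HDAC I/II reagent for 30 minutes at room temperature.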

[4] = qHTS assay to identify small molecule HDAC inhibitors - cell viability counter screen (AID 1259365); note: nearly all actives have a fitted effect of over 50% in size; note: potency is the fitted concentration of half-maximal effect
Summary of the method: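 Cytotoxicity was gauged in wild-type HCT-116 cells after a brief 2hr treatment with DMSO-dissolved compounds at 37C and 5% CO2, using CellTiter-Glo luminescence developed for 30min at room temperature.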

[5] = qHTS assay to identify small molecule agonists of the sonic hedgehog signaling (Shh) pathway - cell viability counter screen (AID 1259366); note: nearly all actives have a fitted effect of over 50% in size; note: potency is the fitted concentration of half-maximal effect
Summary of the method: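 Stable Gli1-Luc NIH/3T3 clone, 2,000 cells/well. Compound exposure 24hr at 37C. Read-out: CellTiter-Fluor fluorescence.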

[6] = qHTS assay to identify small molecule antagonists of the sonic hedgehog signaling (Shh) pathway - cell viability counter screen (AID 1259367); note: nearly all actives have a fitted effect of over 55% in size; note: potency is the fitted concentration of half-maximal effect
Summary of the method: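 Cytotoxicity was assessed in parallel with Shh reporter activity by measuring live-cell protease fluorescence (CellTiter-Fluor) in NIH/3T3 cells stably carrying Gli1-Luc, treated with compound under conditioned medium stimulation for 23 hr plus 1 hr reagent incubation.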

[7] = qHTS assay to identify small molecule agonists of the sonic hedgehog signaling (Shh) pathway (AID 1259368; calls by dose curve;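 note: NIH/3T3-derived 3T3Gli1-Luc cells carrying a stable Gli1-driven firefly luciferase reporter; series mostly up to about 92 µM; nearly all actives have a fitted effect of over 15% in size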)
Summary of the method: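 Hedgehog pathway agonism scored by increased firefly luciferase luminescence in 3T3Gli1-Luc cells treated 24 hr at 37 C; detection used a 30 min room-temperature reagent incubation.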

[8] = qHTS assay to identify small molecule antagonists of the sonic hedgehog signaling (Shh) pathway (AID 1259369; calls by dose curve; note: nearly all actives have a fitted effect of over 45% in size; note: potency is the fitted concentration of half-maximal effect)
Summary of the method: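 NIH/3T3 stable Gli1-Luc clone, 2,000 cells/well, 4hr settle; cpd + conditioned medium 24hr; Luc reagent 30min RT; luminescence.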

[9] = biological target: Androgen receptor (Homo sapiens) (UniProt P10275); assay: qHTS assay to identify small molecule antagonists of the androgen receptor (AR) signaling pathway using the MDA cell line in the presence of 0.5 nM R1881 (AID 1259243); note: nearly all actives have a fitted effect of over 50% in size; note: potency is the fitted concentration of half-maximal effect
Androgen receptor (Homo sapiens), sequence (P10275 whole entry, looked up): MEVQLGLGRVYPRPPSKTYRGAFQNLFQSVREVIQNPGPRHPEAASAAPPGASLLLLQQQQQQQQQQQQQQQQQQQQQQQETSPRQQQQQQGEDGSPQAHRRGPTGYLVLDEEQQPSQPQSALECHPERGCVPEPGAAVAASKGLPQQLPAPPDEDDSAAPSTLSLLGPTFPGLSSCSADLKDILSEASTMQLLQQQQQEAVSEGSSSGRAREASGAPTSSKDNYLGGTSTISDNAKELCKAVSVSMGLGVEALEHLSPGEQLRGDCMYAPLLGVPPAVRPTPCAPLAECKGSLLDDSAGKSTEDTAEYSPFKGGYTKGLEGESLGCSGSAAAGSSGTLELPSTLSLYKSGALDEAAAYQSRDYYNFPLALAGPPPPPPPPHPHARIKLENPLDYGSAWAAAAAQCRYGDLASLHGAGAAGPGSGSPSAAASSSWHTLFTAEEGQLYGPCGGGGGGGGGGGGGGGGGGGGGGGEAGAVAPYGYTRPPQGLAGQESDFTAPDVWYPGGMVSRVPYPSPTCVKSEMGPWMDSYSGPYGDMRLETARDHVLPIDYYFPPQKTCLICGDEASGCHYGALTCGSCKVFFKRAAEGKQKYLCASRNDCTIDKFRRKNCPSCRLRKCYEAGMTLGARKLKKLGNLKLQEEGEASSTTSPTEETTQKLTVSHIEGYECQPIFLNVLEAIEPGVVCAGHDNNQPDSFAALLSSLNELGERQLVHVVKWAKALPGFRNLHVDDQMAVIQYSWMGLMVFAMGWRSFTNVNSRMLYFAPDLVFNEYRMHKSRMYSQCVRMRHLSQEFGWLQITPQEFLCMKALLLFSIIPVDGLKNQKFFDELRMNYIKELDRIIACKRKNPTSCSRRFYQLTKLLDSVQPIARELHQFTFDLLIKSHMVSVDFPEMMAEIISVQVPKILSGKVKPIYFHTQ
Summary of the method: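 With R1881 held at 0.5 nM (final), compound effects on MMTV-luciferase expression in MDA-kb2 cells were scored by luminescence after a 16 hr, 37C incubation.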

Q: For `Oc1ccc(C2(c3ccc(O)cc3)c3ccccc3-c3ccccc32)cc1`, which Potency [1] is on record?
A: inactive

Q: And the Potency [2]?
A: 1.72 µM (active)

Q: What about the Potency [3] of the same molecule?
A: inactive

Q: What about the Potency [4] of the same molecule?
A: inactive

Q: What about the Potency [5] of the same molecule?
A: 54.5 µM (active)

Q: And the Potency [6]?
A: 27.3 µM (active)

Q: What about the Potency [7] of the same molecule?
A: inactive

Q: And the Potency [8]?
A: 27.3 µM (active)

Q: Which Potency [3] does the source give for `CCCOCC(=Nc1ccc(Cl)cc1C(F)(F)F)n1ccnc1` here?
A: inactive

Q: And the Potency [6]?
A: 54.4 µM (active)

Q: What about the Potency [7] of the same molecule?
A: inactive

Q: Which Potency [1] does the source give for `CC(=O)[O-].CC(=O)[O-].O.O.[Cd+2]` here?
A: inactive

Q: And the Potency [3]?
A: inactive

Q: And the Potency [4]?
A: inactive

Q: What about the Potency [5] of the same molecule?
A: 3.8 µM (active)

Q: What about the Potency [6] of the same molecule?
A: 8.51 µM (active)

Q: What about the Potency [7] of the same molecule?
A: inactive

Q: And the Potency [8]?
A: 1.07 µM (active)

Q: What does the source list for `Nc1c(Oc2ccccc2)cc(O)c2c1C(=O)c1ccccc1C2=O`?
A: Potency [1]: inactive; Potency [9]: inactive; Potency [3]: inactive; Potency [4]: inactive; Potency [5]: inactive; Potency [8]: inactive

Q: Which Potency [1] does the source give for `O=C1NCN(c2ccccc2)C12CCN(CC1COc3ccccc3O1)CC2` (stereo not drawn) here?
A: inactive

Q: And the Potency [4]?
A: inactive

Q: And the Potency [7]?
A: inactive

Q: What about the Potency [8] of the same molecule?
A: inactive

Q: Which Potency [1] does the source give for `O=c1[nH]c2ccccc2n1C1CCN(CCCC(c2ccc(F)cc2)c2ccc(F)cc2)CC1` here?
A: 54.5 µM (active) and inactive

Q: And the Potency [2]?
A: 48.6 µM (active)

Q: What about the Potency [3] of the same molecule?
A: inactive

Q: What about the Potency [4] of the same molecule?
A: inactive

Q: And the Potency [5]?
A: 27.3 µM (active)

Q: What about the Potency [6] of the same molecule?
A: inactive

Q: And the Potency [7]?
A: inactive

Q: Which Potency [1] does the source give for `Fc1cccc(Cl)c1CCl` here?
A: inactive

Q: And the Potency [2]?
A: inactive

Q: And the Potency [3]?
A: inactive

Q: And the Potency [4]?
A: inactive

Q: What about the Potency [5] of the same molecule?
A: inactive

Q: What about the Potency [6] of the same molecule?
A: inactive

Q: And the Potency [7]?
A: inactive

Q: What about the Potency [8] of the same molecule?
A: inactive

Q: With `CC[C@H]1C[C@@H]2C[C@H]3c4[nH]c5ccc(OC)cc5c4CCN(C2)[C@@H]13` as the molecule, how does the Potency [9] read?
A: 60.1 µM (active)

Q: And the Potency [3]?
A: inactive

Q: What about the Potency [5] of the same molecule?
A: 53.5 µM (active)

Q: What about the Potency [6] of the same molecule?
A: 60.1 µM (active)

Q: What about the Potency [7] of the same molecule?
A: inactive

Q: And the Potency [8]?
A: 12 µM (active)

Q: For `Nc1ccc(Cc2ccc(N)c(Cl)c2)cc1Cl`, which Potency [1] is on record?
A: inactive

Q: And the Potency [3]?
A: inactive

Q: And the Potency [4]?
A: inactive

Q: What about the Potency [6] of the same molecule?
A: 52.7 µM (active)

Q: What about the Potency [7] of the same molecule?
A: inactive

Q: And the Potency [8]?
A: 21 µM (active)

Q: For `CCCCCCCCCC[N+](C)(C)CCCCCCCCCC`, which Potency [1] is on record?
A: 54.5 µM (active)

Q: What about the Potency [4] of the same molecule?
A: 68.6 µM (active)

Q: And the Potency [5]?
A: 21.7 µM (active)

Q: What about the Potency [6] of the same molecule?
A: 13.7 µM (active)

Q: What about the Potency [7] of the same molecule?
A: inactive

Q: What about the Potency [8] of the same molecule?
A: 0.969 µM (active)

Q: What does the source list for `O=C1c2ccccc2C(=O)C1C(=O)C(c1ccccc1)c1ccc(Cl)cc1` (stereo not drawn)?
A: Potency [1]: inactive; Potency [9]: 21.7 µM (active); Potency [2]: 27.3 µM (active); Potency [3]: inactive; Potency [5]: inactive; Potency [6]: inactive; Potency [7]: inactive

Q: Which Potency [1] does the source give for `CCCCCCCCCCCCCCCCCCn1cc[n+](C)c1` here?
A: 34.2 µM (active)

Q: What about the Potency [9] of the same molecule?
A: 3.83 µM (active)

Q: And the Potency [2]?
A: 15.3 µM (active)

Q: What about the Potency [3] of the same molecule?
A: inactive

Q: What about the Potency [5] of the same molecule?
A: 30.5 µM (active)

Q: What about the Potency [6] of the same molecule?
A: 30.5 µM (active)

Q: What about the Potency [7] of the same molecule?
A: inactive

Q: And the Potency [8]?
A: 0.0542 µM (active)

Q: Which Potency [4] does the source give for `C=CCC1=C(C)C(OC(=O)C2C(C=C(C)C)C2(C)C)CC1=O` (stereo not drawn) here?
A: inactive

Q: And the Potency [5]?
A: inactive

Q: And the Potency [6]?
A: inactive

Q: What about the Potency [7] of the same molecule?
A: inactive

Q: What about the Potency [8] of the same molecule?
A: 16.3 µM (active)

Q: With `CC(C)(C)C(O)/C(=C\c1ccc(Cl)cc1Cl)n1cncn1` (stereo not drawn) as the molecule, how does the Potency [2] read?
A: 74 µM (active)

Q: What about the Potency [3] of the same molecule?
A: inactive

Q: And the Potency [4]?
A: inactive

Q: And the Potency [6]?
A: 65.9 µM (active)

Q: And the Potency [7]?
A: inactive

Q: And the Potency [8]?
A: 7.4 µM (active)

Q: Which Potency [1] does the source give for `CCc1cc(C)cc(CC)c1-c1c(OC(=O)C(C)(C)C)n2n(c1=O)CCOCC2` here?
A: inactive

Q: And the Potency [4]?
A: inactive

Q: And the Potency [5]?
A: 27.3 µM (active)

Q: And the Potency [6]?
A: 15.4 µM (active)

Q: What about the Potency [7] of the same molecule?
A: inactive

Q: What about the Potency [8] of the same molecule?
A: inactive

Q: Which results are given for `CCOCn1c(-c2ccc(Cl)cc2)c(C#N)c(Br)c1C(F)(F)F`?
A: Potency [1]: 5.45 µM (active); Potency [2]: 1.93 µM (active); Potency [4]: inactive; Potency [5]: inactive; Potency [7]: inactive; Potency [8]: 0.611 µM (active)

Q: Which results are given for `CN(C)S(=O)(=O)N(SC(F)(Cl)Cl)c1ccccc1`?
A: Potency [3]: inactive; Potency [5]: 6.11 µM (active); Potency [6]: 12.2 µM (active); Potency [7]: inactive; Potency [8]: 2.17 µM (active)

Q: What does the source list for `COc1cc(C=O)cc2c1[C@H](COC(N)=O)[C@]1(OC(C)=O)ON2C[C@H]2[C@@H]1N2C(C)=O`?
A: Potency [1]: inactive; Potency [2]: 0.154 µM (active); Potency [3]: inactive; Potency [4]: inactive; Potency [5]: 6.11 µM (active); Potency [7]: inactive

Q: What does the source list for `CCCCCCCCc1ccc(O)cc1`?
A: Potency [3]: inactive; Potency [4]: inactive; Potency [6]: inactive; Potency [7]: inactive

Q: For `c1ccc2cc3c(cc2c1)-c1cccc2cccc-3c12`, which Potency [1] is on record?
A: inactive

Q: And the Potency [9]?
A: 3.02 µM (active)

Q: And the Potency [3]?
A: inactive

Q: And the Potency [4]?
A: inactive

Q: What about the Potency [6] of the same molecule?
A: inactive

Q: And the Potency [7]?
A: inactive

Q: Which Potency [1] does the source give for `O=C(CCCN1CCC2(CC1)C(=O)NCN2c1ccccc1)c1ccc(F)cc1` here?
A: inactive

Q: And the Potency [2]?
A: 8.41 µM (active)

Q: What about the Potency [3] of the same molecule?
A: inactive

Q: What about the Potency [5] of the same molecule?
A: inactive

Q: What about the Potency [6] of the same molecule?
A: inactive

Q: And the Potency [7]?
A: inactive

Q: And the Potency [8]?
A: 2.11 µM (active)

Q: Which Potency [3] does the source give for `COc1ccc(N)cc1N` here?
A: inactive

Q: And the Potency [4]?
A: 15.8 µM (active)

Q: What about the Potency [5] of the same molecule?
A: 9.99 µM (active) and 29.4 µM (active)

Q: What about the Potency [6] of the same molecule?
A: 15.8 µM (active) and 33 µM (active)

Q: What about the Potency [7] of the same molecule?
A: inactive

Q: And the Potency [8]?
A: 3.55 µM (active) and 8.29 µM (active)

Q: With `CN(C)CCc1c[nH]c2cccc(O)c12` as the molecule, how does the Potency [3] read?
A: inactive

Q: And the Potency [7]?
A: inactive

Q: And the Potency [8]?
A: 53.9 µM (active)

Q: With `O=[N+]([O-])c1ccc2ccc3cccc4ccc1c2c34` as the molecule, how does the Potency [1] read?
A: inactive

Q: And the Potency [9]?
A: 0.863 µM (active)

Q: What about the Potency [4] of the same molecule?
A: inactive

Q: What about the Potency [5] of the same molecule?
A: inactive

Q: What about the Potency [6] of the same molecule?
A: inactive

Q: What about the Potency [7] of the same molecule?
A: inactive

Q: What about the Potency [8] of the same molecule?
A: inactive
